This note sets out measurements from PubChem BioAssay.

Assay [1] is described as follows: rapamycin-like changes in RPL19A-GFP expression – cell-based, S. cerevisiae, multiplex flow cytometry, primary screen (AID 1862; in the data active means percent of DMSO control GFP below about 86%;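 further: lower values mimic rapamycin by blocking the RPL19A rise seen in DMSO cells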). The note with it: S. cerevisiae RPL19A-GFP strain, flow cytometry fluorescence, 3 h; at 10 µM; stronger effect = lower value.
Assay [2] can be described thus: TOR pathway GLN3 branch reporter MEP2-GFP changes – S. cerevisiae, multiplex flow cytometry, primary screen (AID 1867).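 Further: median GFP channel fluorescence of barcode-gated MEP2-GFP cells measured by flow cytometry.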 The note with it: S. cerevisiae MEP2-GFP strain, 3 h, at 10 µM, stronger effect = higher value, 100% means same as DMSO wells. In general terms: In flow cytometry, cells or beads pass a laser one at a time.
Assay [3] in a line: TOR pathway RTG branch CIT2 reporter changes – S. cerevisiae, GFP fusion, multiplex flow cytometry, primary screen (AID 1870;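 active means percent response above a set limit, the screen-wide mean plus 3 SD, cut at about 130% in these data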;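 further: barcoded CIT2-GFP strain pooled with four other GFP strains with rapamycin as positive control; median GFP fluorescence per well over plate mean of DMSO wells so 100% = DMSO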). The note with it: S. cerevisiae CIT2-GFP expression, 3 h, at 10 µM, stronger effect = higher value.
Assay [4] in a line: TOR pathway LAP4-GFP level changes – S. cerevisiae, multiplex flow cytometry, primary screen (AID 1873;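 active means GFP signal, as percent of the solvent control, above the screen mean plus 3 SD, about 149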). The note with it: S. cerevisiae LAP4-GFP expression, 3 h, at 10 µM, stronger effect = higher value.
Assay [5] is described as follows: yeast AGP1-GFP level changes, GLN3 branch – cell-based, multiplex flow cytometry, S. cerevisiae, primary screen (AID 1887;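 active means GFP signal above the screen-wide mean plus 3 SD, that is over about 124.5% of the solvent control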;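 further: AGP1-GFP fusion strain of S. cerevisiae within a five-strain barcoded multiplex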). The note with it: 3 h, at 10 µM, stronger effect = higher value.
The nature of assay [6]: reduced mouse 2C T cell binding to pMHC/ICAM-1 vesicles – MLPCN validation set, flow cytometry, LFA-1/ICAM-1 modulator project, pilot screen (AID 2523;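 active means response below a set limit, under 55% cells CD8-positive and vesicle-bound, and CD8 cells' 90th-percentile brightness under 279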;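 on vesicle binding response: mean PE anti-B7-1 fluorescence of CD8+ cells relative to row control; 100% = QL9-loaded vesicles with DMSO vehicle in the same plate row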). The note with it: 2C mouse CD8+ T cells, at 7 µM, stronger effect = lower value; double positive events: measured here: CD8+/vesicle+ event percentage.
For assay [7], the target named is Integrin beta-1 (Homo sapiens) + Integrin alpha-4 (Homo sapiens) (UniProt P13612+P05556). Put plainly: alpha4beta1 integrin LIBS antibody binding reduction – U937 cells, HUTS-21 mAb, flow cytometry, validation set, VLA-4 allosteric modulator project, pilot screen (AID 2674;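 active means inhibition above 50%, about 3 SD of the validation set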;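 further: antibody binding induced by the VLA-4 ligand LDV present at three times its Kd; 0% = LDV ligand with antibody and no compound and 100% = antibody without LDV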). The note with it: HUTS-21 LIBS mAb binding, at 6.7 µM, stronger effect = higher value, binding induced by LDV ligand.
Chain of Integrin beta-1 (Homo sapiens) + Integrin alpha-4 (Homo sapiens) (P05556 whole entry, looked up): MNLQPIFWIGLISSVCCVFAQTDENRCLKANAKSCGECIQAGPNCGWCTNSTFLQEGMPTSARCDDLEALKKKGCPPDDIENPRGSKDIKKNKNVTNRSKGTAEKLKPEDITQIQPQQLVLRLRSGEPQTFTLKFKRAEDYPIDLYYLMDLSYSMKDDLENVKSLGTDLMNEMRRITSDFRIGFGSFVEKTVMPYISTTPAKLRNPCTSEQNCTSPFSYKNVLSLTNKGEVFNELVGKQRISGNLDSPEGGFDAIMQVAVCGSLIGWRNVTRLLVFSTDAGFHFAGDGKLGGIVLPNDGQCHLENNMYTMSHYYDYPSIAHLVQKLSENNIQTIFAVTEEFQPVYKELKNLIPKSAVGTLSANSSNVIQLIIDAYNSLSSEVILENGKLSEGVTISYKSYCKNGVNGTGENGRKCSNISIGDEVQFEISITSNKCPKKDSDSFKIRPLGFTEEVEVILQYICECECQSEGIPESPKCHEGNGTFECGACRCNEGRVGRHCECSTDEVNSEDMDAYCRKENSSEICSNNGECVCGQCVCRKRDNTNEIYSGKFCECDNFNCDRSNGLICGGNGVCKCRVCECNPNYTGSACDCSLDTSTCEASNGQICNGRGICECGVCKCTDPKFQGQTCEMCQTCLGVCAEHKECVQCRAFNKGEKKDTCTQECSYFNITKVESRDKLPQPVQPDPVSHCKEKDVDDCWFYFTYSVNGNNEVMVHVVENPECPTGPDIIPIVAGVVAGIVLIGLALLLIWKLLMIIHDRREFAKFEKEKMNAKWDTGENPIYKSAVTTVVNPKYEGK
Chain of Integrin beta-1 (Homo sapiens) + Integrin alpha-4 (Homo sapiens) (P13612 whole entry, looked up): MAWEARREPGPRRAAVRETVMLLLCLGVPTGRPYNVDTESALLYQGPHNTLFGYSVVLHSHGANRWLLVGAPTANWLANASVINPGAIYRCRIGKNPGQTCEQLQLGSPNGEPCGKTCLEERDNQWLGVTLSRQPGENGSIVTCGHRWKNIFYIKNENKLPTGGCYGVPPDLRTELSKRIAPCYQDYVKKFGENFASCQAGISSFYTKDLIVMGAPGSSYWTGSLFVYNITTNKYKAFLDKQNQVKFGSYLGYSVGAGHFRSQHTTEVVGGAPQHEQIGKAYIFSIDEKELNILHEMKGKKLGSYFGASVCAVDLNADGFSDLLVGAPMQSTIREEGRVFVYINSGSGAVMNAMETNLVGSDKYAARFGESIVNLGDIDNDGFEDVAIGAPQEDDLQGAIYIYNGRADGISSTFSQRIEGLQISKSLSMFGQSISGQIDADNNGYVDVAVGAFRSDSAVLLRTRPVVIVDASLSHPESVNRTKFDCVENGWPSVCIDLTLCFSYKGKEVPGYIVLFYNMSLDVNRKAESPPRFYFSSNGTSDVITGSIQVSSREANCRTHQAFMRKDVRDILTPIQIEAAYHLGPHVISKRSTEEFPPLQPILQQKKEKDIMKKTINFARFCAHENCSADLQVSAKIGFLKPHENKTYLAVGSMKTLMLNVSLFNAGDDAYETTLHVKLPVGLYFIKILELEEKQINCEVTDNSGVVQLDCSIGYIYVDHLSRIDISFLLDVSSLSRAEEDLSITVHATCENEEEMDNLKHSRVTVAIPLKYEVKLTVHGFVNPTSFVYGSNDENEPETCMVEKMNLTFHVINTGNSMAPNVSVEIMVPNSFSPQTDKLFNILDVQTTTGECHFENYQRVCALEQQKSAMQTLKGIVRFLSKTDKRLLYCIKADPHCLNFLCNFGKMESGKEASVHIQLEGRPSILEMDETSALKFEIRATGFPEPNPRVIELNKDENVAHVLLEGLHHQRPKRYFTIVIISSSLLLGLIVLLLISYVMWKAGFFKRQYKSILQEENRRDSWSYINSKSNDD

A short description of assay [8]: calorie-restriction mimetic ROS inhibitors, yeast – validation compound set, pilot screen (AID 2706;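 active means superoxide response below 65% of plate, a cut near 3 SD across the whole screen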;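 further: yeast exposed to compound for one week at 30 degrees C before staining; 100% = mean of all compound wells on the same plate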). The note with it: S. cerevisiae aging, superoxide DHE fluorescence; at 10 µM, stronger effect = lower value.
Assay [9] concerns the target Beta-adrenergic receptor kinase 1 (Homo sapiens) (UniProt P25098). Put plainly: GRK2 binders displacing RNA aptamer, biochemical, validation, human GRK2, bead flow cytometry (AID 488806;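 active means aptamer binding inhibition above 30%, about 3 SD of noise from non-fluorescent compounds; inactive means inhibition at or below 30%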). The note with it: bead-bound GRK2, FAM-aptamer displacement, at 10 µM, stronger effect = higher value.
For assay [10], the target named is AP-2 complex subunit beta (Homo sapiens) (UniProt P63010). Put plainly: beta-arrestin/AP2 interaction blockers – biochemical, validation set, GST-AP2 beads, flow cytometry, pilot screen (AID 504541;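 active means inhibition above 54%, about 3 SD of non-fluorescent compounds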;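 further: AP2 carries R879A mutation and is captured from E. coli lysate; bead-bound FITC arrestin peptide fluorescence measuring arrestin peptide binding to AP2; 0% = DMSO wells and 100% = excess unlabeled arrestin peptide control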). The note with it: FITC arrestin peptide, at 10 µM, stronger effect = higher value, AP2 beta2 appendage fragment, R879A mutant.
Chain of AP-2 complex subunit beta (Homo sapiens) (P63010 whole entry, looked up, the tested form may be a part, one chain of several): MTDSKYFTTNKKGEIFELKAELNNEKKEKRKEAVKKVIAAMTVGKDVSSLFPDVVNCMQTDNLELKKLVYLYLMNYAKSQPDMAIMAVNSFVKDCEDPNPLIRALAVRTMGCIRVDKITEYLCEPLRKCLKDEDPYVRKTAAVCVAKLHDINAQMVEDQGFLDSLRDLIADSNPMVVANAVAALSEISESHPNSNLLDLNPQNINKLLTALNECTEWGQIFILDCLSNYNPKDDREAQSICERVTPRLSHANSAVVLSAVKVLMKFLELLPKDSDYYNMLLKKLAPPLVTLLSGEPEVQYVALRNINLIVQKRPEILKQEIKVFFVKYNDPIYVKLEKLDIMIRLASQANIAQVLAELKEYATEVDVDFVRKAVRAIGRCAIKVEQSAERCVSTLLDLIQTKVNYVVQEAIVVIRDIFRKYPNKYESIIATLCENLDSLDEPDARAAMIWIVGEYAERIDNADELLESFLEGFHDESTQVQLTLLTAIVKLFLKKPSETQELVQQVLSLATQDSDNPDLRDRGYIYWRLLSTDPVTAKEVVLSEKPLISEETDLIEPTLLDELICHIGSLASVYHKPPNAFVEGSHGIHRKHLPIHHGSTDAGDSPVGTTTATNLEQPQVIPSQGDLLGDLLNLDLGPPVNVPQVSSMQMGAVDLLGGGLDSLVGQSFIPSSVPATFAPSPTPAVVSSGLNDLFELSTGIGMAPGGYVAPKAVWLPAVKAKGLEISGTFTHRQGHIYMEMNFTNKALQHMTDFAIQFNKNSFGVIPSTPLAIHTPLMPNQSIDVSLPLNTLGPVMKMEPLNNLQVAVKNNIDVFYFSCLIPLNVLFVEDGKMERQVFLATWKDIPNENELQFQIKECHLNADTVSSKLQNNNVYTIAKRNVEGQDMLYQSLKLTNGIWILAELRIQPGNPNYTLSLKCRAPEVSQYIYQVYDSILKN
A short description of assay [11]: cytosolic pH regulators acting via V-ATPase – S. cerevisiae, pHLuorin, HTS validation (AID 504600; in the data active means response above about 15%;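 further: plate controls were DMSO for no effect and reference compound for full effect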). The note with it: V-ATPase proton transport, at 10 µM, stronger effect = higher value.
The test system of assay [12] is anti-desmoglein-3 scFv antibody binding to human DSG3. Put plainly: blockers of pathogenic pemphigus antibody–desmoglein-3 binding – biochemical, validation compound set, bead-based, flow cytometry, pilot screen (AID 588368;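 active means binding below the plate cutoff, the plate median minus 3 SD, with a reading above zero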;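 further: signal is the median channel fluorescence of bead-bound GFP antibody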). The note with it: Protein G beads, DSG3-Fc, scFv-GFP binding, at 10 µM, stronger effect = lower value.
Assay [13] can be described thus: Nile Red efflux blockade in pump-expressing yeast – validation compound set, multiplex, phenotypic, pilot screen (AID 588506;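 active means efflux inhibition above 0.42, the validation set average plus 4 SD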;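 further: Nile Red retained in cells so higher fluorescence means more efflux inhibition; 0 = negative control wells and 1 = enniatin B 25 µM full block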). The note with it: S. cerevisiae pump-expressing triplex, Nile Red efflux flow cytometry; at 10 µM; stronger effect = higher value; the pumps come from Candida albicans.
Assay [14] has as its target ATP-binding cassette sub-family B member 6 (Homo sapiens) (UniProt Q9NP58). Put plainly: blockers of ABCB6-driven porphyrin uptake – K562-ABCB6 cells, flow cytometry, validation set, pilot screen (AID 588550;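 active means inhibition above the screen-wide mean plus 3 SD, about 51%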;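 further: 0% = DMSO wells and 100% = benzethonium chloride 70 µM positive control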). The note with it: K562-ABCB6 porphyrin accumulation, 1 h, at 10 µM, stronger effect = higher value.
A short description of assay [15]: AML differentiation inducers, ER-HoxA9 marrow cells – cell-based, GFP/MAC1 double positive, flow cytometry, validation set, primary screen (AID 588685;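 active means differentiation response of at least 50%, scaled between solvent and reference control, from cells with both markers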;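 further: compound exposure lasts four days before antibody staining and flow analysis; 0% = DMSO wells and 100% = 5 µM fulvestrant positive control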). The note with it: stronger effect = higher value, normalized: vehicle 0, fulvestrant 100.

Inconclusive results are not listed. Activity calls are given as the source filed them.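 How the source made its calls, unless noted: active means GFP response, as percent of the DMSO control, above the screen-wide mean plus 3 SD, about 139; inconclusive means no response measured because the compound's own fluorescence interfered; inactive means the rest.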 Peptide text beside a SMILES is read from it. * marks the point of attachment. Boc = CC(C)(C)OC(=O)*

Chain of Beta-adrenergic receptor kinase 1 (Homo sapiens) (P25098 whole entry, looked up): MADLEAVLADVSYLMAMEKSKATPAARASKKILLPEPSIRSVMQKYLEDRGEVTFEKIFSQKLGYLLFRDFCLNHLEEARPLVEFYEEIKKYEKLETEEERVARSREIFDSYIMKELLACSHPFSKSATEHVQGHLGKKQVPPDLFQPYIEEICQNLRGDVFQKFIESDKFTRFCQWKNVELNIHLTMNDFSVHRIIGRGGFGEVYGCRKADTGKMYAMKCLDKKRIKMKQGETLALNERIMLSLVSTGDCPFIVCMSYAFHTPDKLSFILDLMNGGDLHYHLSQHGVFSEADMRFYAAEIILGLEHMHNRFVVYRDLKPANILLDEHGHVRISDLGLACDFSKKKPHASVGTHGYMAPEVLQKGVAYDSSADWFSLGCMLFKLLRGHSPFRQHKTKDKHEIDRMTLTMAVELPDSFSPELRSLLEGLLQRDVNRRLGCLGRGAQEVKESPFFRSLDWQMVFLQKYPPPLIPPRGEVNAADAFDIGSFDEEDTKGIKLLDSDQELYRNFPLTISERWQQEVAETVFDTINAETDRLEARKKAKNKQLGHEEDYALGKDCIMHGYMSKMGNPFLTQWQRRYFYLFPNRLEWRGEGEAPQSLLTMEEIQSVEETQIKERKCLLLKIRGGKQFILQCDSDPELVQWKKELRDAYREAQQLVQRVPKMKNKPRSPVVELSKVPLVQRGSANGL
Chain of ATP-binding cassette sub-family B member 6 (Homo sapiens) (Q9NP58 whole entry, looked up): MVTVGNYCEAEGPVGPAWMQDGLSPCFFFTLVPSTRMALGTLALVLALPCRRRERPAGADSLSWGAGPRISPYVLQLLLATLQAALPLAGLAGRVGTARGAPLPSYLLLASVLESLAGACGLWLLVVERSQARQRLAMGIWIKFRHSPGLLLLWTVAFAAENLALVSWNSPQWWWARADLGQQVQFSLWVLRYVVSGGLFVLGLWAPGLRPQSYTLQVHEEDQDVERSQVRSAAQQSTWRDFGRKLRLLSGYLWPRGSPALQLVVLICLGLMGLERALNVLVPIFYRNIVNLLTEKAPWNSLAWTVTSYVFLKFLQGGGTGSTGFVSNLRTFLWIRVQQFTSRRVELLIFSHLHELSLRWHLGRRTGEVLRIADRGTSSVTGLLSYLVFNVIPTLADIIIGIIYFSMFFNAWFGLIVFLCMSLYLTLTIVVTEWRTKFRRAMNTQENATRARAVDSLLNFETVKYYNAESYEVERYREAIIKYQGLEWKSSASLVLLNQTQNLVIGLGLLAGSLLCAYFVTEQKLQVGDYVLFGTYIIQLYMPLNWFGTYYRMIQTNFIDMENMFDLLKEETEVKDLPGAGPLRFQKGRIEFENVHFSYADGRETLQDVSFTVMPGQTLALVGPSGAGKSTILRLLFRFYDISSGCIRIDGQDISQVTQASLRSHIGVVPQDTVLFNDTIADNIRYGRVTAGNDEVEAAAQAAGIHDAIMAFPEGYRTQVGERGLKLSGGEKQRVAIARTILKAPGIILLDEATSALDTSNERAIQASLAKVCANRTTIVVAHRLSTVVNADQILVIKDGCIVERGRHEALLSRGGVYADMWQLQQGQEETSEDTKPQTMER

With `CN1CCC(=C2c3ccccc3C=Cc3ccccc32)CC1`, in assay [1], the percent of DMSO control GFP was 98.8% (inactive). Further, the GFP response vs DMSO in assay [2] was 99.9% (inactive); in [4] it was 104% (inactive). For the same compound, the percent response of DMSO control in assay [3] is 105% (inactive). For the same compound, the GFP response, % of DMSO in [5] is 99.7% (inactive). In addition, in assay [6], the double positive events is 62.8%. Also, the vesicle binding response in assay [6] was 194% (inactive). Further, the inhibition (in general, the change of the read-out against control, counted positive when it falls) in assay [7] was 13.8% (inactive); in assay [10], 24.3% (inactive); in assay [14], 8% (inactive). For the same compound, the superoxide response (% of plate) in [8] was 88.8% (inactive). In addition, the aptamer binding inhibition in assay [9] was -3% (inactive). Moreover, in [11], the response is -5.41% (inactive). Also, the binding (% of control) in assay [12] was 97.2% (inactive). Moreover, the efflux inhibition (fraction of control) in [13] is -0.09 (inactive). Further, in assay [15], the differentiation response is -29.3% (inactive).
Regarding `CC(C)CC(NC(=O)C1CCCN1C(=O)OC(C)(C)C)C(=O)NCC(N)=O` (stereo not drawn) (Boc-Pro-Leu-Gly-NH2; configuration not given here), the percent of DMSO control GFP in assay [1] was 97.3% (inactive). In addition, the results for the GFP response vs DMSO in assay [2] and in [4] were 98.9% (inactive) and 94.3% (inactive), respectively. For the same compound, in assay [3], the percent response of DMSO control was 92% (inactive). In addition, the GFP response, % of DMSO in assay [5] was 91.8% (inactive). For the same compound, in [6], the double positive events is 62.8%. Also, in assay [6], the vesicle binding response is 171% (inactive). Besides, the inhibition in assay [7] is -3.97% (inactive); in assay [10] it was -1.69% (inactive); in assay [14], 8% (inactive). In assay [8], the superoxide response (% of plate) is 89.5% (inactive). Besides, in assay [9], the aptamer binding inhibition is 4% (inactive). The response in assay [11] was -1.76% (inactive). Also, in assay [12], the binding (% of control) is 102% (inactive). For the same compound, in assay [13], the efflux inhibition (fraction of control) is 0.18 (inactive). Also, the differentiation response in assay [15] is 19.2% (inactive).
`O=C(O)c1cccnc1`: the percent of DMSO control GFP in assay [1] was 103% (inactive). Besides, the GFP response vs DMSO in [2] is 105% (inactive); in [4] it was 101% (inactive). Besides, in [3], the percent response of DMSO control was 96.9% (inactive). In addition, in [5], the GFP response, % of DMSO was 105% (inactive). Moreover, in [6], the double positive events came to 54.3%. The vesicle binding response in [6] is 137% (inactive). Besides, the inhibition in assay [7] is 13.8% (inactive); in assay [10] it was -4.36% (inactive); in [14], 16% (inactive). Moreover, the superoxide response (% of plate) in assay [8] is 94.8% (inactive). Besides, the aptamer binding inhibition in [9] was 4% (inactive). Also, the response in assay [11] is 4.12% (inactive). Moreover, the binding (% of control) in [12] was 101% (inactive). The efflux inhibition (fraction of control) in [13] is 0.29 (inactive). Moreover, the differentiation response in [15] was 20.8% (inactive).
With `CC1(C)S[C@@H]2[C@H](NC(=O)C(C(=O)O)c3ccccc3)C(=O)N2[C@H]1C(=O)O` (stereo not given in full), the percent of DMSO control GFP in assay [1] is 96.3% (inactive). The GFP response vs DMSO in assay [2] is 94.8% (inactive); in assay [4], 88.3% (inactive). Besides, in [3], the percent response of DMSO control was 105% (inactive). Moreover, in [5], the GFP response, % of DMSO is 98.5% (inactive). The double positive events in assay [6] turned out to be 53.1%. In addition, in assay [6], the vesicle binding response is 212% (inactive). The figures for the inhibition in [7], in assay [10] and in assay [14] were 2.56% (inactive), 1.78% (inactive) and 9% (inactive), respectively. Also, the superoxide response (% of plate) in assay [8] was 108% (inactive). The aptamer binding inhibition in [9] is 4% (inactive). Moreover, in assay [11], the response is -1.48% (inactive). Moreover, the binding (% of control) in [12] is 97.2% (inactive). Besides, the efflux inhibition (fraction of control) in [13] was -0.12 (inactive). For the same compound, the differentiation response in [15] is 1.41% (inactive).
As for `COCCCC/C(=N\OCCN)c1ccc(C(F)(F)F)cc1`, the percent of DMSO control GFP in assay [1] was 108% (inactive). Also, the figures for the GFP response vs DMSO in [2] and in assay [4] were 108% (inactive) and 93.3% (inactive), respectively. The percent response of DMSO control in assay [3] is 98.8% (inactive). In addition, the GFP response, % of DMSO in [5] was 105% (inactive). In addition, the double positive events in assay [6] came out at 60.3%. The vesicle binding response in assay [6] was 182% (inactive). In addition, the figures for the inhibition in [7], in [10] and in [14] were 10% (inactive), -0.39% (inactive) and 3% (inactive), respectively. Also, the superoxide response (% of plate) in assay [8] was 102% (inactive). In addition, the aptamer binding inhibition in [9] is -7% (inactive). Moreover, in assay [11], the response is 1.1% (inactive). Besides, the binding (% of control) in assay [12] is 91.7% (inactive). Also, in assay [13], the efflux inhibition (fraction of control) was 0.18 (inactive). Besides, the differentiation response in [15] was 139% (active).
